This note sets out measurements from PubChem BioAssay.

Records with an inconclusive call do not appear. Calls of active or inactive are those of the source.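 How the source made its calls, unless noted: active means normalized viability below 100% at a tested concentration; inactive means the rest.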

A short description of experiment [1]: growth inhibition of DIPG glioma cells, dose response, cell-based, SU-DIPG-XVII, MIPE5.0, CellTiter-Glo, qHTS (AID 1347060; cut-off not given, nearly all actives have AC50 up to about 26 µM;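 on AC50: cells exposed to compound for 48 hours before viability readout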). The settings on record: SU-DIPG-XVII viability, CellTiter-Glo ATP luminescence.
The nature of experiment [2]: growth inhibition of DIPG glioma cells, dose response, cell-based, JHH-DIPG-1, MIPE4.0, CellTiter-Glo, qHTS (AID 1347062; cut-off not given, nearly all actives have AC50 up to about 27 µM). The settings on record: JHH-DIPG-1 viability, CellTiter-Glo ATP luminescence.
Experiment [3] can be described thus: growth inhibition of DIPG glioma cells, dose response, cell-based, SU-DIPG-IV, MIPE4.0, CellTiter-Glo, qHTS (AID 1347063; cut-off not given, nearly all actives have AC50 up to about 30 µM;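 further: compound exposure lasted 48 hours before the viability readout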). The conditions noted are these: SU-DIPG-IV viability, CellTiter-Glo ATP luminescence. (Cellular ATP, detected with luciferase, serves as a proxy for viable cell number.)
Experiment [4] can be described thus: growth inhibition of DIPG glioma cells, dose response, cell-based, SU-DIPG-XIII, MIPE5.0, CellTiter-Glo, qHTS (AID 1347064; cut-off not given, nearly all actives have AC50 up to about 23 µM). The settings on record: SU-DIPG-XIII viability, CellTiter-Glo ATP luminescence.
A short description of experiment [5]: viability loss in pontine glioma line – cell-based, SU-DIPG-XXV, MIPE5.0, CellTiter-Glo, qHTS, dose response (AID 1347065; cut-off not given, nearly all actives have AC50 up to about 26 µM;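 further: cells exposed to compound for 48 hours before ATP readout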). The settings on record: CellTiter-Glo ATP luminescence.
The nature of experiment [6]: SU-DIPG-VI glioma cell viability, MIPE4.0 library, CellTiter-Glo luminescence, qHTS (AID 1347066; cut-off not given, nearly all actives have AC50 up to about 30 µM;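 further: cells exposed to compound for 48 hours before readout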). The settings on record: CellTiter-Glo ATP luminescence.
Experiment [7] can be described thus: JHH-DIPG-1 glioma cell viability, MIPE5.0 library, CellTiter-Glo luminescence, qHTS (AID 1347067; cut-off not given, nearly all actives have AC50 up to about 26 µM;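 further: cells exposed to compound for 48 hours before readout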). The conditions noted are these: JHH-DIPG-1 glioma viability, CellTiter-Glo ATP luminescence.
Experiment [8] can be described thus: growth inhibition of DIPG glioma cells, dose response, cell-based, SU-DIPG-XIII, MIPE4.0, CellTiter-Glo, qHTS (AID 1347061; cut-off not given, nearly all actives have AC50 up to about 37 µM;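 further: cells exposed to compound for 48 hours before readout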). The settings on record: SU-DIPG-XIII viability, CellTiter-Glo ATP luminescence.
Experiment [9] is described as follows: ovarian cancer cell viability with rucaparib, profiling panel, oncology-focused library, rucaparib conditional (AID 1508598). The conditions noted are these: patient-derived ovarian cancer cells, CellTiter-Glo viability, 144 h, stronger effect = lower value.
The nature of experiment [10]: liver-stage malaria parasite growth inhibition, primary screen, cell-based, HepG2, luciferase luminescence, HepG2 viability (AID 624349; in the data active means parasite load remaining mostly below about 12%, no sharp cut-off; inactive means mostly above about 10%;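 further: 100% = mean of DMSO negative control wells on the same plate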). The conditions noted are these: P. berghei liver stage in HepG2, luciferase luminescence, concentration not given here; parasite load remaining: stronger effect = lower value; viability: measured here: HepG2 viability without parasites.
The nature of experiment [11]: SU-DIPG-XXV glioma cell viability, MIPE5.0 library, qHTS (AID 1347068; cut-off not given, nearly all actives have IC50 up to about 30 µM). On the technique in general: Quantitative high-throughput screening tests each substance at several concentrations.
A short description of experiment [12]: sensitizers of A549 cells to miR-34 induction, primary screen, imaging, A549 dox-inducible miR-34, nuclei and caspase counts (AID 1347080;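 active means compounds whose cell count with miR-34 switched on is under 0.7 times the count with it off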). The settings on record: A549 miR-34 inducible, Hoechst nuclei count, 48 h.
The nature of experiment [13]: survival rescue of mitochondrial mutant cells in low glucose, primary screen, MELAS cybrids, Rieske KO mouse fibroblasts, CellTiter-Glo (AID 1508586;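 active means mean z-score across replicates of 1.96 or higher in either the MELAS or the Rieske mutant cell line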;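 further: z relative to plate mean and SD of compound and empty wells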).

Turning to `CC(/C=C1\SC(=S)N(CC(=O)O)C1=O)=C\c1ccccc1`, the result in experiment [1], in experiment [2], in [3], in experiment [4], in [5] and in experiment [6] was inactive. Further, the compound was called inactive in experiment [7].
For `Cc1c(NC(=O)OC[C@@H]2COCCN2)cn2ncnc(Nc3ccc4c(cnn4Cc4cccc(F)c4)c3)c12`, the AC50 (as a rule, the concentration giving half of the maximal activity seen) in [1] was 23.5 µM (active). Moreover, in [8], the compound was classed as inactive. The viability (as a rule, a read-out of living cells in per cent, often relative to untreated cells) in [9] (at 0.000305 µM, OCI-C5x cells, with rucaparib 10 µM, 100% = cells with rucaparib alone) was 137% (inactive); in experiment [9] (at 0.000305 µM, OCI-C5x cells, without rucaparib), 137% (inactive); in [9] (at 0.000305 µM, OCI-P5x cells, with rucaparib 20 µM, 100% = cells with rucaparib alone), 115% (inactive); in [9] (at 0.000305 µM, OCI-P5x cells, without rucaparib) it was 112% (inactive); in experiment [9] (at 0.00122 µM, OCI-C5x cells, with rucaparib 10 µM, 100% = cells with rucaparib alone), 131% (inactive); in experiment [9] (at 0.00122 µM, OCI-C5x cells, without rucaparib), 144% (inactive). Besides, the viability in experiment [9] (at 0.00122 µM, OCI-P5x cells, with rucaparib 20 µM, 100% = cells with rucaparib alone) was 114% (inactive); in [9] (at 0.00122 µM, OCI-P5x cells, without rucaparib) it was 111% (inactive); in experiment [9] (at 0.00488 µM, OCI-C5x cells, with rucaparib 10 µM, 100% = cells with rucaparib alone), 117% (inactive); in [9] (at 0.00488 µM, OCI-C5x cells, without rucaparib), 132% (inactive); in experiment [9] (at 0.00488 µM, OCI-P5x cells, with rucaparib 20 µM, 100% = cells with rucaparib alone), 109% (inactive); in experiment [9] (at 0.00488 µM, OCI-P5x cells, without rucaparib), 96.9% (active). Further, the viability in [9] (at 0.0195 µM, OCI-C5x cells, with rucaparib 10 µM, 100% = cells with rucaparib alone) is 119% (inactive); in [9] (at 0.0195 µM, OCI-C5x cells, without rucaparib), 133% (inactive); in experiment [9] (at 0.0195 µM, OCI-P5x cells, with rucaparib 20 µM, 100% = cells with rucaparib alone), 109% (inactive); in experiment [9] (at 0.0195 µM, OCI-P5x cells, without rucaparib) it was 98.1% (active); in experiment [9] (at 0.0781 µM, OCI-C5x cells, with rucaparib 10 µM, 100% = cells with rucaparib alone), 116% (inactive); in experiment [9] (at 0.0781 µM, OCI-C5x cells, without rucaparib) it was 139% (inactive). The viability was 111% (inactive) in [9] (at 0.0781 µM, OCI-P5x cells, with rucaparib 20 µM, 100% = cells with rucaparib alone); 98% (active) in [9] (at 0.0781 µM, OCI-P5x cells, without rucaparib); 121% (inactive) in experiment [9] (at 0.313 µM, OCI-C5x cells, with rucaparib 10 µM, 100% = cells with rucaparib alone); 133% (inactive) in experiment [9] (at 0.313 µM, OCI-C5x cells, without rucaparib); 103% (inactive) in experiment [9] (at 0.313 µM, OCI-P5x cells, with rucaparib 20 µM, 100% = cells with rucaparib alone); 96.4% (active) in experiment [9] (at 0.313 µM, OCI-P5x cells, without rucaparib). Further, the viability is 121% (inactive) in experiment [9] (at 1.25 µM, OCI-C5x cells, with rucaparib 10 µM, 100% = cells with rucaparib alone); 140% (inactive) in experiment [9] (at 1.25 µM, OCI-C5x cells, without rucaparib); 96.9% (active) in experiment [9] (at 1.25 µM, OCI-P5x cells, with rucaparib 20 µM, 100% = cells with rucaparib alone); 92.8% (active) in experiment [9] (at 1.25 µM, OCI-P5x cells, without rucaparib); 89.2% (active) in experiment [9] (at 5 µM, OCI-C5x cells, with rucaparib 10 µM, 100% = cells with rucaparib alone); 144% (inactive) in [9] (at 5 µM, OCI-C5x cells, without rucaparib). Also, the viability is 92.1% (active) in [9] (at 5 µM, OCI-P5x cells, with rucaparib 20 µM, 100% = cells with rucaparib alone) and 96.9% (active) in [9] (at 5 µM, OCI-P5x cells, without rucaparib).
`CC(C)(C)c1nc2c3cc[nH]c(=O)c3c3cc(F)ccc3c2[nH]1`: the parasite load remaining in [10] was 88% (inactive). In addition, the viability in experiment [10] is 127%. Moreover, the figures for the AC50 in experiment [1] and in experiment [5] were 16.6 µM (active) and 1.48 µM (active), respectively. In addition, the compound was called inactive in experiment [8].
For the compound `O=C(O)[C@H](CC(=O)N1C[C@H]2CCCC[C@H]2C1)Cc1ccccc1`, the compound was classed as inactive in experiment [1], in [2], in [3], in experiment [4], in experiment [5] and in [6]. The call in experiment [7] and in [11] was inactive.
As to `CC1=C(C(=O)Nc2cc3cn[nH]c3cc2F)C(c2ccc(Cl)cc2F)N=C(c2ccnc(Cl)c2)N1` (centres undefined), the AC50 is 13.2 µM (active) in experiment [1], 5.9 µM (active) in [5] and 16.6 µM (active) in experiment [7]. Moreover, the result in experiment [8] was inactive.
On to `NC1=N[C@H]2[C@H](CS[C@H]2CCCCC(=O)O)N1`, for which the compound was classed as inactive in experiment [1], in experiment [2], in experiment [3], in [4], in [5] and in experiment [6]. Besides, the call in experiment [7] was inactive.
For `CCCCOc1ccc(C(=O)Nc2ccc(F)cc2F)cc1`, the result in [1], in experiment [2], in experiment [3], in experiment [4], in [5] and in experiment [6] was inactive. The call in [7] and in experiment [11] was inactive. Besides, the fold change in experiment [12] (stronger effect = lower value, cell number ratio, induced over uninduced) is 0.889 (inactive); in [12] (measured here: relative caspase fold change +Dox/-Dox) it was 0.917. Also, the cell count in experiment [12] (measured here: total cells with miR-34 induction, stronger effect = lower value) came out at 9070; in experiment [12] (measured here: total cells without miR-34 induction) it was 10200. Further, the z-score in experiment [13] (MELAS cybrid survival, CellTiter-Glo 48 h, stronger effect = higher value) was -0.373 (inactive); in experiment [13] (Rieske KO mouse fibroblast survival, CellTiter-Glo 72 h) it was 0.589.
